Reference: PubChem BioAssay (NCI)
About 83,000 compounds went through this panel and 20% of them were active in at least one assay; those are over-represented in the sample as a whole.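 48-hour exposure, single concentration, 96-well plates; percent growth endpoint where 0 means no net growth. Active: below 10.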 The source made the active and inactive calls.

Tested on: UACC-62 melanoma
Assay: NCI-60 one-dose screen, 48 h (100 = growth as untreated, 0 = no growth, -100 = all killed)
Details: 10 µM unless noted
Method: Growth inhibition of the UACC-62 human tumor cell line is measured as a screen for anti-cancer activity. Cells are grown in 96 well plates and exposed to the test compound for 48 hours. Compounds are tested at a single concentration, which is 10^-5 M for most compounds. The reported endpoint is percent growth (GI% or GIPRCNT), where numbers from 0 - 100% represent growth inhibition, and numbers from -100% - 0 represent cell death. For example, a value of 40 represents 60% growth inhibition. A value of 0 means no net growth occurred over the course of the experiment. A value of -40 indicates 40% of cells at the beginning of the experiment died by the end of the experiment. A value of -100 means all cells are dead at the end of the experiment.
NCI-60 Human Tumor Cell Lines Screen was performed using the standard one-dose NCI protocol, which is described in more detail at https://dtp.cancer.gov/discovery_development/nci-60/default.htm.
Compounds with GIPRCNT values below 10 were considered active. Activity score was based on GIPRCNT using the following formula: […]
Score is 0 for GIPRCNT values of 100 or above, 50 for GIPRCNT values of 0, and 100 for GIPRCNT values of -100.

| Compound | growth |
| --- | --- |
| CNC(=O)OC1C(O[C@H]2C[C@H]3[C@@H]4CC=C5C[C@@H](O)CC[C@]5(C)[C@H]4CC[C@]3(C)[C@H]2[C@H](C)C(=O)CCC(C)C)OCC(O)C1OC1OCC(O)C(O)C1OC(=O)c1ccc(OC)cc1 (stereo not given in full) | -27.6% (active) |
| COc1ccc(Nc2nc(N)nc3c(=O)[nH]ccc23)cc1 | 111% (inactive) |
| CC(CN1CCN(CC(C)Nc2ccnc3cc(Cl)ccc23)CC1)Nc1ccnc2cc(Cl)ccc12 (stereo not given) | -62.7% (active) |
| C[C@H](NC(=O)c1snnc1C1CC1)c1c(F)cccc1Cl | 87.8% (inactive) |
| Cc1ccccc1Nc1n[nH]c(Cc2ccccc2)n1 | 98.4% (inactive) |
| COc1cc2ncnc(Nc3ccc(S(=O)(=O)Nc4cc(C)on4)cc3)c2cc1OCCCN1CCN(c2ccc([N+](=O)[O-])cc2)CC1 | 94.4% (inactive) |
| COC(=O)[C@H](Cc1cn(C)cn1)NC(=O)[C@H](CC(C)C)NC(=O)Nc1cc(C(F)(F)F)cc(C(F)(F)F)c1 | -99.3% [100 µM] (active) |
| CS(=O)(=O)c1ccc(Cl)c([N+](=O)[O-])c1 | 112% (inactive) |
| CN(C)c1nc(-c2ccco2)n2nc(-c3ccc(Cl)cc3)cc2n1 | 87% (inactive) |
| CCN1C(=O)C(C)C=C(C)C=C1C (stereo not given) | 103% (inactive) |
| CCC(=O)NC1=C(Cl)C(=O)C(NC(=O)CC)=C(Cl)C1=O | 102% (inactive) |
| O=C(CCCN1CCC(O)(c2ccc(Br)cc2)CC1)c1ccc(F)cc1 | 43.6% (inactive) |
| CCN1C(=O)N(CC)C2C1NN=c1s/c(=C\c3ccco3)c(=O)n12 (stereo not given) | 29.2% (inactive) |
| CCCCOC(=O)c1cc(O)c(O)c(O)c1 | 62% (inactive) |
| CCCCOc1nc2ccc(C)cc2cc1/C=C/C(=O)/C=C(O)/C=C/c1cc2cc(C)ccc2nc1OCCCC | 87.6% (inactive) |
| CCCCCCCCCCCCCCCC1=NC(C)(C)CN1C(C)C | -75.5% (active) |
| CCn1c(Cc2ccccc2Nc2c(Cl)cccc2Cl)nnc1SCC(=O)Nc1cccc(OC)c1 | 33.6% (inactive) |
| Oc1ccccc1-c1nnc(COc2ccc(Cl)cc2Cl)o1 | 25.1% (inactive) |
| c1ccc(-c2ccc(-c3ccccc3)[nH]2)cc1 | 87.2% (inactive) |
| O=C1/C=C/[C@@H](O)[C@@H]2C[C@@H](O)C[C@H]2/C=C/CCC[C@H]([C@@H](O)CO)O1 | 62.5% (inactive) |

| Compound | growth |
| --- | --- |
| CC(C)N(C(=S)SSC(=S)N(C(C)C)C(C)C)C(C)C | 105% (inactive) |
| C=C(C)[C@@H]1CC[C@]2(C(=O)NS(=O)(=O)c3ccccc3)CC[C@]3(C)[C@H](CC[C@@H]4[C@@]5(C)CC[C@H](OC(=O)NS(=O)(=O)c6ccccc6)C(C)(C)[C@@H]5CC[C@]43C)[C@@H]12 | -83.1% (active) |
| CCSc1cnnc2ccccc12 | 102% (inactive) |
| O=C(O)c1ccccc1Oc1cc(-c2ccco2)nc(OCCN2CCOCC2)n1 | 98.9% (inactive) |
| COC(=O)c1ccc2c(c1)nc(-c1ccc(Cl)cc1)n2-c1cc(C(C)(C)C)[nH]n1 | 45.7% (inactive) |
| COc1cnc2c(c1)C(=O)c1c-2n(CCCN2CCN(C)CC2)c(=O)c2cc(Cl)ccc12 | -49% (active) |
| CCN(CC)CCCCCCCCNc1c2ccc(Cl)cc2nc2ccc(OC)cc12 | -82.1% (active) |
| O=C(CSc1nnc(Cc2ccccc2Nc2c(Cl)cccc2Cl)n1-c1ccccc1)N1N=C(c2ccc3ccccc3c2)CC1c1ccc(Cl)cc1 (stereo not given) | 87.6% (inactive) |
| NC(CCC(=O)NC(CS)C(=O)NCC(=O)O)C(=O)O (stereo not given) | 96.7% (inactive) |
| CCCCCCCCCCCCNC(=O)N[C@H](C(=O)N[C@H]1/C=C/CCNC(=O)/C=C/[C@H](C)NC1=O)C(C)C | -88.8% (active) |
| CN1C(=O)N(C)C2C1NN=c1s/c(=C\c3ccc(Br)cc3)c(=O)n12 (stereo not given) | 27.9% (inactive) |
| COc1cc(C)c(Cl)cc1C1=NN(c2ccc(S(N)(=O)=O)cc2)C(/C=C/c2ccccc2)C1 (stereo not given) | 39.8% (inactive) |
| CN1C(=O)NC(Cc2c[nH]c3c(Cl)cccc23)C1=O (stereo not given) | 96.1% (inactive) |
| NC(N)=NC1CCCCC1 | 99.6% (inactive) |
| COc1ccc2nc(C)cc(Sc3nc4ccccc4s3)c2c1 | 47.3% (inactive) |
| C=C1C(=O)O[C@H]2[C@H]1CC/C(COC(=O)NCc1ccc(Cn3c(=O)sn(CCCl)c3=O)cc1)=C\CC[C@@]1(C)O[C@@H]21 | 69.5% (inactive) |
| Cn1c(=O)c2c(nc(N/N=C/c3ccccc3Cl)n2C)n(C)c1=O | 104% (inactive) |
| COc1ccc2c(c1)N(Cc1ccc(Cl)cc1)CCC2N1CCCC1=O (stereo not given) | 42.1% (inactive) |
| COc1cc2c(cc1OC)-c1cc(OC)c(OC)cc1C(CN(C)C)C2 (stereo not given) | 20.4% [100 µM] (inactive) |
| CCCCCCCCCCCCNC(=O)N[C@H](C(=O)N[C@H]1/C=C/OCCNC(=O)/C=C/[C@H](C(C)C)NC1=O)C(C)C | 55.4% (inactive) |
